This passage reports z-score results from PubChem BioAssay.

The structures appear in SMILES notation. The source made the active and inactive calls. No rule for the calls is given here.

This assay is described as follows: blockers of DNA damage checkpoint Chk1 activation – imaging, HeLa, hydroxyurea, phospho-Chk1 nuclear intensity, primary screen (AID 1187). Also: test concentration not given here. Conditions: hydroxyurea-induced phospho-Chk1 immunofluorescence imaging, higher = more signal.
With `[N-]=[N+]=NCc1ccccc1C[C@@]1(C(=O)NCc2ccccc2)N=C(c2ccc(OCCCO)cc2)O[C@@H]1c1ccccc1N=[N+]=[N-]`, the z-score is -0.147 (inactive).

For `CCCNC(=O)[C@@H]1c2ccccc2C(=O)N(C(C)C)[C@H]1c1ccc(CO)cc1`, the z-score was -0.333 (inactive).

`O=C1C=C(c2ccccc2)C(=O)c2ccc([C@H]3Oc4ccccc4S(=O)(=O)N4CCC[C@@H]34)cc21`: the z-score was 0.885 (inactive).

Turning to `O=C1O[C@@H](c2ccccc2)[C@@H](c2ccccc2)N2[C@@H](c3ccccc3OCCO)[C@]3(C(=O)Nc4ccc(C#CCCO)cc43)[C@@H](C(=O)N3CCCCCCC3)[C@H]12`, the z-score is -0.462 (inactive).

As to `CC(C)C(=C=CC[C@H](O)c1ccc(OCCO)cc1)C[C@H](O)c1ccccn1`, the z-score is 0.223 (inactive).

Turning to `COc1cc2c(cc1OC)CN(C(=O)[C@@H]1[C@H]3C(=O)O[C@H](c4ccccc4)[C@H](c4ccccc4)N3[C@H](c3ccc(OCCO)cc3)[C@@]13C(=O)Nc1ccccc13)CC2`, the z-score is -0.256 (inactive).

For the molecule `COc1ccc([Si](C)(C)[C@H]2[C@H](CCn3cc([C@H](O)c4ccccc4)nn3)O[C@@]3(C(=O)N(Cc4ccc(N5C(=O)c6cccc7cccc5c67)cc4)c4ccccc43)[C@@H]2C)cc1`, the z-score is -0.162 (inactive).
